Pf growth 96h: Primary qHTS for delayed death inhibitors of the malarial parasite plastid, 96 hour incubation; P. falciparum luciferase reporter growth, 96 h; Potency, µM (series often up to 28.7 µM), inactives show at the highest dose activity change, negative = inhibition, actives largely listed as inhibitors; actives 6.9% (n = 320,000); AID 504834, 2011; further: potency means the concentration at half of the fitted maximal effect; on the % scale 0 is the no-effect control and ±100 the full control effect
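P. falciparum expressing integrated firefly luciferase grown in erythrocytes (2% hematocrit, 0.05% parasitemia final) with compounds for 96 hours at 37 C, 5% CO2. Growth inhibition read as loss of luminescence after adding luciferase detection reagent.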
Pf growth 48h: Primary qHTS for delayed death inhibitors of the malarial parasite plastid, 48 hour incubation | P. falciparum luciferase growth in erythrocytes, 48 h | Potency, µM (doses to about 28.7 µM), inactives show at the top dose activity change, negative = inhibition, hits mostly inhibitors | actives 5.9% (n = 310,000); further: potency means the concentration at half of the fitted maximal effect; on the % scale 0 is the no-effect control and ±100 the full control effect
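Here the parasites carry a stable luciferase gene and grow inside erythrocytes in Albumax-based RPMI medium with compound for one erythrocytic cycle. Activity is scored as loss of luminescent signal.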
AMA1-RON2 inh: qHTS for Inhibitors of AMA1-RON; Towards Development of Antimalarial Drug Lead: Primary Screen; Potency, µM (series often up to 58.2 µM), without a hit: at the top dose activity change, negative = inhibition, usual class: inhibitors; AlphaScreen AMA1-biotinylated RON2 peptide binding; AID 720542, 2013; actives 0.2% (n = 360,000);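 further: potency means the concentration at half of the fitted maximal effect; 0% = vehicle wells and -100% = peptide control; nearly all actives have a fitted effect of over 45% in size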
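AMA1 (3D7) with his tag at 25 nM final met compounds first, then biotinylated RON2 peptide at 25 nM; detection used donor plus acceptor beads, 10 µg/mL apiece, read by AlphaScreen after 30 min at room temperature.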
Cycloheximide cs: Cycloheximide Counterscreen for Small Molecule Inhibitors of Shiga Toxin. cell reporter, cycloheximide protein synthesis inhibition counterscreen. max response, %. actives 12% (n = 300,000); in the data active means max response mostly above about 13%, no sharp cut-off; inactive means mostly below about 14%; further: read at 38.3 µM for the half of the compounds with a filed dose; 0% is about no effect
Shiga inhibitor: A qHTS for Small Molecule Inhibitors of Shiga Toxin; actives 9.2% (n = 290,000); inhibition, % at 38.7 µM; Vero cells, Shiga toxin protein synthesis inhibition reporter; AID 2315, 2010; in the data active means inhibition mostly above about 28%, no sharp cut-off; inactive means mostly below about 43%; further: 0% is about no effect
HCV inhibitor: qHTS Assay for Inhibitors of Hepatitis C Virus (HCV). actives 3.4% (n = 340,000). Potency, µM (titrated, usually from 41.8 µM), without a hit: at the top dose activity change, negative = inhibition, usual class: inhibitors. Huh7.5.1 HCVcc-Cre infection, luciferase reporter, 44 h. AID 651820, 2012; further: potency means the concentration at half of the fitted maximal effect; on the % scale 0 is the no-effect control and ±100 the full control effect
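Infectious HCVcc-Cre (~0.5 moi) was added to cells just after compound, with cells seeded 4 h earlier at 1,000 per well. Luciferase activity after 44 h culture reported infection; substrate was incubated 15 min at room temperature before reading.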
The depositor's hits bear a star; ? = inconclusive; / = not tested or not shown; + = active, no number; [ ] = another dose, or the depositor's remark. A selection: hits, their analogues and other compounds. The true share with any hit is near 21%. Unless noted, the call rests on the fitted dose curve; in most records, active means well fitted curve in the direction sought with a large enough effect; inconclusive means small, poorly fitted or top-dose-only effect, or another doubt; inactive means no such curve, though single readings can be large; an effect the other way counts as inactive or inconclusive.

SMILES | Pf growth 96h | Pf growth 48h | AMA1-RON2 inh | Cycloheximide cs | Shiga inhibitor | HCV inhibitor
CCCC(=O)Nc1ccc(C)c(O)c1 | 39% | / | 1% | -2 | -10 | ?
CCC(=O)Nc1cccc(NC(=O)c2ccccc2Br)c1 | -7% | 33% | 10% | -4 | -12 | -24%
CCOC(=O)C1CCCN(C(=O)C(=O)Nc2ccc3nc4n(c(=O)c3c2)CCCCC4)C1 (stereo unspecified) | 81% | ? | 4% | -3 | -4 | ?
CC(c1ccc(Br)cc1)N1CC23C=CC(O2)C(C(=O)O)C3C1=O (stereo unspecified) | 23% | / | -6% | -3 | -3 | 9%
CNC(=O)N(O)C1N(/N=C/c2cc(Br)ccc2O)C(=S)SC1(C)C (stereo unspecified) | 4% | 0%[0.00184 µM] | 63% | 15* | 36 | 11µM*
COc1cc(NC(=O)CN2CCN(S(=O)(=O)c3ccc(C(C)C)cc3)CC2)cc(OC)c1 | 31% | ? | -16% | 4 | -20 | 14%
COc1ccc(C(=O)OCC(=O)NC(=O)NC2CCCC2)c(O)c1 | 10% | -4% | -11% | -1 | 13 | 13%
O=C(OCc1ccccc1Cl)c1ccccc1C(=O)c1ccccc1 | -46% | 26% | 51% | 19* | 65* | 17%
CC1CCCCC1NS(=O)(=O)c1ccc(S(=O)(=O)NCc2ccncc2)cc1 (stereo unspecified) | ? | 15µM* | -5% | 6 | -6 | ?
O=C(COC(=O)c1ccc([N+](=O)[O-])s1)Nc1ccc(F)cc1 | -22% | 13% | -4% | / | / | 11%
CCn1c(SCC(=O)N2CCCCCC2)nc2c(c1=O)SCC2 | 5.9µM* | -10% | 0% | 1 | -1 | /
Clc1ccc(C2=NN=C3COc4ccccc4N3C2)cc1 | 11% | -12% | -1% | -2 | 2 | 13%
CC1=CC2C(C(O)CC3(C)C2CC(C)C32OCOC23COCO3)C2(C)C/C(=C\O)C(=O)C=C12 (stereo unspecified) | / | / | 57% | / | / | ?
Cc1cc(Cl)ccc1OCC(=O)NNC(=O)c1cnccn1 | 8.3µM* | ? | 64% | 17 | 9 | -13%
Cc1ccsc1C(=O)N1CCCC(CO)(Cc2ccccc2F)C1 (stereo unspecified) | -91% | 37% | 1% | -5 | -5 | -8%
CCOc1ccc(/C=N/NC(=S)NC2CC3CCC2C3)cc1 (stereo unspecified) | ? | ? | 40% | 3 | 11 | ?
O=C(CN1CCOCC1)NNC(=S)Nc1ccccc1 | 13µM* | -20% | 54% | 1 | 2 | 11%
CC(C)(C)NC(=O)CSc1nnnn1C(C)(C)C | 6% | 15% | 22% | 25* | 32* | 2%
CCOC(=O)c1ccc(N2CCN(c3ccccc3F)CC2)c(NC(=O)Nc2cccc(OC)c2)c1 | ? | 5.2µM* | -6% | 4 | -6 | ?
Cc1cccc(/C(N)=N/OC(=O)c2ccc(Cl)cc2Cl)c1 | 61% | 191% | 0% | 70* | 72* | ?
COc1c(F)c(F)c(C(=O)Nc2c(C)cc(Br)cc2C)c(F)c1F | -19% | ? | 9% | -4 | -5 | 10%
O=C(Nc1ccc(NC(=O)c2ccco2)cc1)c1ccc2c(c1)OCO2 | -16% | / | 0% | 1 | 12 | -14%
Cc1ccc(S(=O)(=O)c2cc3cc(Br)ccc3oc2=O)cc1 | 1.7µM* | 35% | -14% | 6 | 7 | 42%
CCOC(=O)c1sc(NC(=O)C(C)(C)C)cc1C | 20% | 36% | -3% | 28* | + | ?
Cc1ccc(NC(=O)CN2C(=O)c3ccccc3S2(=O)=O)c(C)c1 | 21% | 0% | 0% | -3 | -4 | 3%
SMILES | Pf growth 96h | Pf growth 48h | AMA1-RON2 inh | Cycloheximide cs | Shiga inhibitor | HCV inhibitor
Fc1ccc(NC(=S)N2CCCN(c3ccc(C(F)(F)F)cn3)CC2)c(F)c1 | ? | 10µM* | -6% | -3 | 2 | 0.5µM*
Cc1ccc(N=Cc2nc(-c3ccc(C)cc3)oc2O)cc1 | -16% | 37% | 0% | 27* | 97* | 8%
O=C(NNc1ccccc1)C(=O)NNc1ccccc1 | / | / | ? | / | / | 1%
COc1ccccc1C(NC(C)=O)c1cc(Cl)c2cccnc2c1O (stereo unspecified) | 10% | 14%[0.00184 µM] | 82% | -3 | -7 | ?
CCCc1ccc(S(=O)(=O)NCc2nnc(SC)n2C)cc1 | ? | 38% | -14% | -2 | -5 | 0%
CCOC(=O)C1(C)CCN1C(=O)CSc1ccccc1 (stereo unspecified) | / | / | 2% | / | / | /
CCOc1ccccc1NC(=O)COn1nnc2ccccc21 | / | 31% | 4% | 17* | 37 | 13µM*
Cc1ccc(NC(=O)c2ccc(OC(=O)COc3cccc(Cl)c3)cc2)cc1 | ? | 251% | 0% | 36* | 51* | -8%
COc1ccc(/C(N)=N/OC(=O)CC2CCCCC2)cc1OC | ? | ? | 8% | 50* | 55* | -18%
Cn1c2cc(S(C)=O)sc2c2cnn(Cc3ccccc3F)c(=O)c21 (stereo unspecified) | / | / | / | -8 | -3 | /
COc1ccccc1NC(=O)CCS(=O)(=O)c1cc2c(cc1Cl)NC(=O)CO2 | -12% | 7% | 17% | -5 | -3 | -3%
CCc1ccc2c(CC(=O)NNC(=O)c3ccncc3)coc2c1 | ? | -8% | 91% | / | / | 16%
CCOc1ccc(CCNC(=O)c2ccc(S(=O)(=O)N3CCCC3)cc2)cc1OCC | ? | 12µM* | -2% | / | / | ?
O=C1NC(=O)C(=Cc2ccco2)C(=O)N1 | / | / | ? | / | / | -12%
CCOCC(=O)Nc1cc(C(=O)NCCc2ccccc2)ccc1Cl | 79% | 108% | 13% | 42* | 43* | 13%
COc1ccc(/C=C(\C#N)C(=O)NCC2CCCO2)cc1OC (stereo unspecified) | ? | -7% | 1% | 6 | -6 | -10%
CN1C[C@@H]2C(c3ccccc3)C3(c4cccnc4)CC2(C3)[C@H]1c1ccccc1 (stereo partly specified) | 12µM* | 12µM* | -4% | -3 | -7 | ?
O=[N+]([O-])c1ccccc1CSc1nc2ccccc2o1 | 154% | 110% | -9% | 40* | 75* | 11%
O=[N+]([O-])c1ccc(-c2nc(Nc3cccc(O)c3)c3ccccc3n2)cc1 | 98% | ? | -11% | 4 | 3 | 6.3µM*
CN(Cc1ccccc1)C(=O)c1ccc(NC(=O)Cc2cccc(NC(=O)C3CCCN(C(=O)CCc4ccccc4)C3)c2)cc1 (stereo unspecified) | 1.5µM* | 3.7µM* | -10% | / | / | ?
COc1cccc(OCC(=O)Nc2c3c(nn2-c2ccc(F)cc2)CS(=O)(=O)C3)c1 | 2% | 66% | 5% | 1 | -3 | /

Source: PubChem (National Center for Advancing Translational Sciences (NCATS))
